Inconclusive results are not listed. Unmarked numbers belong to inactive results. The source made the active and inactive calls. The call rests on the fitted dose curve; in most records, active means well fitted inhibition curve with a large enough effect; inconclusive means small, poorly fitted or top-dose-only effect; inactive means flat fitted curve, though single readings scatter.
Molecular target: Galactokinase (Homo sapiens) (UniProt P51570)
Test: Confirmation Assay for Inhibitors of Human Galactokinase (GALK): SAR round 2
Conditions: Recombinant GALK, Kinase-Glo ATP depletion luminescence; series mostly up to 57.5 µM; activity, negative = inhibition: at the top concentration
Text: NIH Molecular Libraries Probe Production Centers Network [MLPCN] NIH Chemical Genomics Center [NCGC] MLPCN Grant: R03 MH085689-01 Assay Submitter (PI): Kent Lai (University of Utah School of Medicine, 50 N Mario Capecchi Drive, Salt Lake City, UT 84132) NCGC Assay Overview Inherited deficiency of galactose-1-phosphate uridyltransferase (GALT) can result in a potentially lethal disorder called Classic Galactosemia (OMIM 230400). Several lines of evidence indicate that an elevated level of galactose-1-phosphate (gal-1-p), the product of galactokinase (GALK), is a major, if not sole, pathogenic mechanism in patients with classic galactosemia. Therefore, finding inhibitors of GALK is a potential novel therapy for this inherent metabolic disease and is the long term goal of this project. Active compounds observed in the qHTS GALK assay (AID: 1868) were cherry picked and re-screened for validation. GALK (provided by Kent Lai) was assayed using ATP and D-(+)-Galactose (Sigma-Aldrich cat# G0750) as substrates. Promega Kinase-Glo Plus (cat# V3774) technology was used to detect the residual ATP following kinetic reaction. Briefly, the Kinase-Glo Plus contains Ultra-Glo [1] luciferase and D-luciferin which generates a bioluminescence signal from the remaining ATP. Kinase reactions with and without GALK were used as negative and positive controls together with Protein Tyrosine Phosphatase CD45 inhibitor (EMD Bioscience cat# 540215) which is shown to inhibit GALK activity.
NCGC Assay Protocol Summary: Three uL/well of ATP-buffer solution (35 uM ATP, 20mM HEPES pH8.0, 5 mM MgCl2, 60 mM NaCl, 1 mM DTT, 0.01% BSA final concentration) was dispensed into 1536-well, assay plates (Greiner, solid white medium-binding plates) with Aurora Discovery BioRAPTR Flying Reagent Dispenser (FRD; Beckton-Dickenson). Compound and control solution (23 nL) was transferred to the assay plate using the Kalypsys 1536-pin tool apparatus. One uL/well GALK-galactose solution (5 nM GALK, 100 uM galactose, 20 mM HEPES pH8.0, 5 mM MgCl2, 60 mM NaCl, 1 mM DTT, 0.01% BSA final concentration) was then added using the FRD yielding a total kinase reaction volume of 4 uL/ well. After 1 hour of room temperature incubation, 4 uL Kinase-Glo Plus reagent was added for a final assay volume of 8 uL/well. Luminescence was detected with the ViewLux plate reader (Perkin Elmer, Waltham, MA) after 2 min incubation using a 1 sec exposure time and 2x binning.

Sequence of Galactokinase (Homo sapiens) (P51570 whole entry, looked up): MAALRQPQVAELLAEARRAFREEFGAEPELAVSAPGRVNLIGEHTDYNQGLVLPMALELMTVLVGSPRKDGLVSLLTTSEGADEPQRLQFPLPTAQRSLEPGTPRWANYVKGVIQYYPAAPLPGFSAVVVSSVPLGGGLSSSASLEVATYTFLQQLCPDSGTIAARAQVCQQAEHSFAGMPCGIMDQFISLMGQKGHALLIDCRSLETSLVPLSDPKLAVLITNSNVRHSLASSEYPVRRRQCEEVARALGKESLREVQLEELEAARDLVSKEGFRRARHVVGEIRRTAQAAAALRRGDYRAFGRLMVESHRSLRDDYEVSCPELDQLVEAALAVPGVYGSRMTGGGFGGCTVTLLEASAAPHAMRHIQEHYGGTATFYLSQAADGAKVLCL

SMILES | activity, negative = inhibition | Potency
O=C1CCCC2=C1C(c1cccc(Oc3ccccc3)c1)N=C(Nc1nc3ccccc3o1)N2 (configuration not stated) | -10.9% [at 172 µM] | –
COc1cccc(C2N=C(Nc3nc4ccccc4o3)NC3=C2C(=O)CCC3)c1 (configuration not stated) | – | 18.8 µM (active)
O=C1CCCC2=C1C(c1ccccc1)N=C(Nc1nc3ccccc3o1)N2 (configuration not stated) | – | 34.3 µM (active)
CC(C)c1nc(Nc2nc3ccccc3o2)nc2c1CCCC2 | -1.14% | –
Cc1ccc(C2N=C(Nc3nc4ccccc4o3)NC3=C2C(=O)CCC3)s1 (configuration not stated) | – | 61.1 µM (active)
O=C1CCCC2=C1C(c1ccccc1C(F)(F)F)N=C(Nc1nc3ccccc3o1)N2 (configuration not stated) | – | 12.2 µM (active)
Cc1nc(Nc2nc3ccccc3o2)nc2c1CCCC2 | 0.459% | –
Cc1ccc(N(CC(=O)Nc2ccc(OC(F)(F)F)cc2)S(=O)(=O)c2c(C)noc2C)cc1 | -9.27% [at 115 µM] | –
O=C1CCCC2=C1[C@@]1(CCC(c3ccccc3)C1)N=C(Nc1nc3ccccc3o1)N2 (some centres not stated) | -7.78% | –
CC(C)(C)C(=O)Nc1ccc2c(c1)C(=O)C(=O)c1ccccc1-2 | – | 2.59 µM (active)
O=C1CCCC2=C1C(c1ccncc1Cl)N=C(Nc1nc3ccccc3o1)N2 (configuration not stated) | – | 15.3 µM (active)
O=C1CCCC2=C1C(c1ccccc1Cl)N=C(Nc1nc3ccccc3o1)N2 (configuration not stated) | – | 2.66 µM (active)
